Source: PubChem BioAssay
Only some compounds are listed: those with a hit (about 21% of all), similar ones and a draw of the others.
AMA1-RON2 inh: inhibitors of Plasmodium falciparum AMA1-RON2 interaction; AlphaScreen AMA1-biotinylated RON2 peptide binding; Potency, µM (series often up to 58.2 µM), most hits filed as inhibitors; 360,000 compounds, 0.2% hits; note: nearly all actives have a fitted effect of over 45% in size
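AMA1 (3D7) with his tag at 25 nM final met compounds first, then biotinylated RON2 peptide at 25 nM; detection used donor plus acceptor beads, 10 µg/mL apiece, read by AlphaScreen after 30 min at room temperature.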
Pf growth 48h: inhibits P. falciparum growth in the first generation, 48 h; Potency, µM (highest dose often 28.7 µM), actives largely listed as inhibitors; 310,000 compounds, 5.9% hits; P. falciparum luciferase growth in erythrocytes, 48 h
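Luciferase-expressing P. falciparum in infected erythrocytes (2% hematocrit, 0.1% parasitemia final) in RPMI 1640/0.5% Albumax were exposed to compound for 48 hours at 37 C, 5% CO2; growth read as luminescence.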
CHX counter: counter-screen hit for Shiga toxin inhibitors, cycloheximide. 300,000 compounds, 12% hits. max response, %. cell reporter, cycloheximide protein synthesis inhibition counterscreen; in the data active = max response mostly above about 13%, no sharp cut-off; inactive = mostly below about 14%; note: read at 38.3 µM for the half of the compounds with a filed dose
HCV inh: HCV inhibition. Potency, µM (titrated, usually from 41.8 µM), usual class: inhibitors. 340,000 compounds, 3.4% hits. AID 651820. Huh7.5.1 HCVcc-Cre infection, luciferase reporter, 44 h
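Whole-lifecycle infectious HCVcc-Cre system; cells 1,000/well, compound then virus (~0.5 moi) added 4 h after plating, 44 h culture. Luciferase read 15 sec following 15 min substrate incubation, room temp.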
Shiga toxin inh: Shiga toxin inhibition; inhibition, % at 38.7 µM; 290,000 compounds, 9.2% hits; Vero cells, Shiga toxin protein synthesis inhibition reporter; in the data active = inhibition mostly above about 28%, no sharp cut-off; inactive = mostly below about 43%
Pf growth 96h: P. falciparum growth inhibition at 96 hours. P. falciparum luciferase reporter growth, 96 h. Potency, µM (titrated, usually from 28.7 µM), usual class: inhibitors. AID 504834. 320,000 compounds, 6.9% hits
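P. falciparum expressing integrated firefly luciferase, in erythrocytes at 2% hematocrit, 0.05% parasitemia, incubated with compounds 96 h at 37 C, 5% CO2. Growth inhibition read as loss of luminescence; two-generation exposure targets delayed-death apicoplast inhibitors.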
Each line names hits and unclear results; the compound was inactive in the other large screens. Unless noted, calls come from the whole dose curve; as a rule, active = well fitted curve in the direction sought with a large enough effect; inconclusive = small, poorly fitted or top-dose-only effect, or another doubt; inactive = no such curve, though single readings can be large; an effect the other way counts as inactive or inconclusive.

C/C=C/c1cccc(-c2nc(C(=O)NC3CCC3)cc3c2[C@@H](CCO)N(S(=O)C(C)(C)C)C3)c1 (some centres not stated)	none (no result: Pf growth 48h, CHX counter, HCV inh, Shiga toxin inh, Pf growth 96h)
Cc1ccc([C@@H]2[C@@H]3C(=O)N(C)C(=O)[C@@H]3[C@]3(C)C(=O)N(Cc4ccc(-c5ccccc5)cc4)CC(=O)N23)o1	none
Cc1cc(C)c2nc(Nc3nc(-c4ccccc4)cc(=O)[nH]3)nc(C)c2c1	Pf growth 48h 1.7µM, HCV inh inconclusive, Pf growth 96h 3.7µM
Clc1ccc(-c2cc(CSc3ccccc3)on2)cc1	CHX counter 51.5, Shiga toxin inh 132.1
COc1cc(NC(=O)C2CC(c3c(F)cccc3Cl)=NO2)c(OC)cc1Cl (configuration not stated)	HCV inh inconclusive, Pf growth 96h 10.4µM (no result: Shiga toxin inh)
c1ccc(-c2nccc3ccccc23)cc1	none (no result: Pf growth 48h, CHX counter, Shiga toxin inh, Pf growth 96h)
CC1=NN(C(N)=S)C(=O)C1N=Nc1ccc(Br)cc1 (configuration not stated)	Pf growth 48h 9.3µM, CHX counter 39, Pf growth 96h inconclusive
CN(C(=O)COC(=O)c1ccccc1C(=O)c1ccccc1)c1ccccc1	none (no result: Pf growth 48h, CHX counter, Shiga toxin inh, Pf growth 96h)
N#Cc1ccc2c(c1)C[C@]1(c3ccsc3)Oc3c(c(=O)oc4ccccc34)C2O1	Pf growth 48h inconclusive, CHX counter 24, Shiga toxin inh active, Pf growth 96h inconclusive (no result: AMA1-RON2 inh, HCV inh)
COC(=O)c1sccc1NC(=O)CC1C(=O)NCCN1C(=O)c1ccccc1 (configuration not stated)	CHX counter 13
c1ccc(-c2ccc(-c3nc(-c4ccncc4)no3)cc2)cc1	CHX counter 34.8 (no result: Pf growth 48h)
c1ccc(N2CCN(c3cccc(-c4cc5ccccc5s4)n3)CC2)nc1	none (no result: Pf growth 48h, CHX counter, HCV inh, Shiga toxin inh, Pf growth 96h)
COC(=O)C1=C(C)N(CCc2ccc(OC)c(OC)c2)C(=O)C1	none (no result: Pf growth 48h, Pf growth 96h)
Cc1ccc(SCC(c2ccccc2)N2CCN(C)CCC2=O)cc1 (configuration not stated)	CHX counter 31, Shiga toxin inh 52 (no result: AMA1-RON2 inh, Pf growth 48h, HCV inh, Pf growth 96h)
CCOc1ccc(NC(=O)C2CCCN(S(=O)(=O)c3ccc4c(c3)CCCN4C(C)=O)C2)cc1 (configuration not stated)	Pf growth 48h 12µM, HCV inh inconclusive, Pf growth 96h inconclusive
Cc1ccccc1NC(=O)C(=O)NC(C)CCc1ccccc1 (configuration not stated)	none
O=C(c1cc2cc(Cl)ccc2[nH]1)N1CCCCC1	CHX counter 25
COc1ccccc1CCCNC(=O)C1CCC(=O)N(Cc2ccccc2F)C1 (configuration not stated)	CHX counter 41, Shiga toxin inh 100, Pf growth 96h inconclusive
Cc1nc2ccc(NC(=O)c3ccco3)cc2nc1C	CHX counter 17, Shiga toxin inh 59
O=C(Nc1ccc2oc(-c3ccncc3)nc2c1)c1c(F)c(F)c(F)c(F)c1F	none
C=CCNC(=O)Nc1ccc(OCC)cc1	CHX counter 12 (no result: Pf growth 96h)
c1ccc(SCCOCCN2CCOCC2)cc1	CHX counter 14.8
COc1ccc(C)cc1N(C(=O)COc1cccc(F)c1)c1nc2ccccc2s1	Pf growth 48h 0.738µM, Pf growth 96h inconclusive
COc1ccc(/C=C/C(=O)NCCOc2ccccc2OC)cc1	Pf growth 96h inconclusive
CN1CCC(=O)N([C@H](CSc2ccc(Br)cc2)c2ccccc2)CC1	CHX counter 25, Shiga toxin inh 64
Cc1ccc(NC(=O)CSc2nnc(CSc3nc(C)cc(C)n3)n2Cc2ccco2)c(C)c1	Pf growth 48h inconclusive, HCV inh 11.2µM
Fc1cccc(Cl)c1/C=C/c1cnc2ccccc2n1	CHX counter 48, HCV inh inconclusive, Shiga toxin inh 75 (no result: Pf growth 48h)
O=C(O)c1cccc(-c2ccc(/C=N/NC(=O)c3cccnc3)o2)c1	CHX counter 83, Shiga toxin inh 171
O=C(c1ccccc1)c1ccc2cc(O)ccc2c1	CHX counter 35.1, HCV inh inconclusive, Shiga toxin inh 72.3
O=C(C1CCCO1)N1CCN(c2c3c(nc4cc(-c5ccc(F)cc5)nn24)CCC3)CC1 (configuration not stated)	Pf growth 48h inconclusive, Pf growth 96h inconclusive
CCS(=O)(=O)Nc1cccc(-c2nc3cccnc3s2)c1	CHX counter 33, Shiga toxin inh 131
CCOC(=O)C1(CC2CCCCO2)CCN(S(=O)(=O)c2ccccc2)CC1 (configuration not stated)	Pf growth 48h inconclusive, Pf growth 96h inconclusive
CC(C)CN(CC(C)C)CC(O)COc1ccccc1Br (configuration not stated)	Pf growth 48h inconclusive, Pf growth 96h 3.29µM
CCc1noc(C)c1C(=O)NNC(=O)c1ccc(N(CC)CC)cc1	Pf growth 48h inconclusive, Pf growth 96h inconclusive (no result: CHX counter, Shiga toxin inh)
NC(=O)C1=CC2C3C=CC2(O)C(=O)OC3O1 (configuration not stated)	HCV inh 8.9µM (no result: Pf growth 48h, CHX counter, Shiga toxin inh, Pf growth 96h)
CC1=C(C)CC(C(=O)Nc2nc(C)cs2)C(C(=O)O)C1 (configuration not stated)	none
c1ccc2c(c1)nc(N1CCCCC1)c1ccccc12	HCV inh inconclusive
O=C(N/N=C/c1c(O)n(Cc2ccccc2)c(=O)c2ccccc12)c1cccnc1	Pf growth 48h inconclusive, Pf growth 96h 15µM
COc1ccc(/C=C2\N=C3CCCCCN3C2=O)cc1OC	none
COc1ccc(S(=O)(=O)n2ccc(C(C)Oc3ccc(-c4ccccc4)c(F)c3)n2)cc1 (configuration not stated)	Pf growth 48h 13µM, HCV inh inconclusive, Pf growth 96h 17µM
O=C(CN1C(=O)NC2(CCCC2)C1=O)Nc1ccccc1	none
NNc1ccc(S(=O)(=O)N2CCCCC2)cn1	Pf growth 48h inconclusive, HCV inh inconclusive
COc1ccc(NC(=O)C2CC2(Cl)Cl)cc1S(=O)(=O)N1CCCCC1 (configuration not stated)	none (no result: Pf growth 48h, CHX counter, HCV inh, Shiga toxin inh, Pf growth 96h)
C[C@@H]1CN([C@@H](C)CO)C(=O)CCCn2nncc2CO[C@H]1CN(C)S(=O)(=O)c1ccc(-n2cccn2)cc1	none (no result: Pf growth 48h, CHX counter, HCV inh, Shiga toxin inh, Pf growth 96h)
O=C1NCCN/C1=C\C(=O)c1cccc(Br)c1	CHX counter 34, Shiga toxin inh 72
CN1C(=O)[C@H]2[C@@H](c3ccccc3)N[C@]3(CCCN(Cc4ccc(F)cc4)C3=O)[C@H]2C1=O	none (no result: Pf growth 48h, CHX counter, HCV inh, Shiga toxin inh, Pf growth 96h)
Cc1ccc(S(=O)(=O)NC(=O)C2(C)CCN2C(=O)c2ccccc2CCc2ccccc2)nc1 (configuration not stated)	none (no result: Pf growth 48h, CHX counter, HCV inh, Shiga toxin inh, Pf growth 96h)
O=C(N[C@@H]1c2ccccc2CC[C@@H]1OCc1ccccc1)c1ccc(C(F)(F)F)cc1	none (no result: Pf growth 48h, CHX counter, Shiga toxin inh, Pf growth 96h)
CCCC1=Nc2cc(C(=O)NCCCOC(C)C)ccc2Sc2ccccc21	Pf growth 48h 12µM, HCV inh inconclusive
COc1ccc(CN(C)C(=O)c2ccc(OCC(=O)Nc3cccc(C(F)(F)F)c3)c(OC)c2)c(OC)c1	Pf growth 48h inconclusive, HCV inh 0.56µM, Pf growth 96h inconclusive (no result: CHX counter, Shiga toxin inh)
N=c1c2c(n(Cc3ccc(Cl)c(Cl)c3)c3c1CCC3)CCCC2	Pf growth 48h 0.147µM, HCV inh inconclusive
COc1ccc(NC(=O)C2(C)CCN2Cc2cccc(OC)c2F)cc1OC (configuration not stated)	none (no result: Pf growth 48h, CHX counter, HCV inh, Shiga toxin inh, Pf growth 96h)
C/C(CC(=O)NCc1ccccc1)=N\NC(=O)c1cnccn1	CHX counter 12.2, Shiga toxin inh 40.3
COc1ccc(S(=O)(=O)N(C)CC(=O)N2CCCCCC2)cc1OC	Pf growth 96h 9.3µM
